Assay outcomes deposited in PubChem by National Center for Advancing Translational Sciences (NCATS).
This is a sample that favours compounds with a hit; in the whole collection about 7.5% have one here.
VACV mCherry inh: vaccinia inhibition (mCherry reporter). Vaccinia virus mCherry reporter infection, fluorescence. Potency, µM (doses to about 36.5 µM), for inactives: top-dose activity change, negative = inhibition, actives largely listed as inhibitors. hit rate 0.63% among 310,000; calls by dose curve; tested in A549 cells; note: potency is the fitted concentration of half-maximal effect; nearly all actives have a fitted effect of over 35% in size
FBPA Giardia inh: inhibitors of Giardia lamblia fructose-1,6-bisphosphate aldolase; A8B2U2; purified Giardia FBPA; Potency, µM (doses to about 59.6 µM), inactives show top-dose activity, negative = inhibition, hits mostly inhibitors; hit rate 0.71% among 290,000; AID 2451; note: potency is the fitted concentration of half-maximal effect; nearly all actives have a fitted effect of over 55% in size
Target sequence (A8B2U2 whole entry, looked up): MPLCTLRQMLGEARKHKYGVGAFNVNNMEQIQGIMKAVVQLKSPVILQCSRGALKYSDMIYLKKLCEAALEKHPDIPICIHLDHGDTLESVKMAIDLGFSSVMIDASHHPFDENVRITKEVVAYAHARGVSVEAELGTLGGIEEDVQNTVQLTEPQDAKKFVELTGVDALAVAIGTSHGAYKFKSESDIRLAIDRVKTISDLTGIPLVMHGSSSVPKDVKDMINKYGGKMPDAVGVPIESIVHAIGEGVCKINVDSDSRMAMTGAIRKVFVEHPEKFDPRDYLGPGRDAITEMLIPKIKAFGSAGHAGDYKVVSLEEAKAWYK
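40 nM FBPA preincubated 10 min at RT with compound (up to 57.5 uM final), then substrate plus GAPDH/TPI/NAD/arsenate coupling and diaphorase/resazurin added. Fluorescence read after 20 min at RT, 525/598 nm.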
HCMV inh: inhibitors of human cytomegalovirus; HFF cells, HCMV-luciferase reporter, 72 h; stronger effect = lower value; activity change, negative = inhibition, % at 57.5 µM; hit rate 4.5% among 410,000; in the data active = activity change below about -60%; inconclusive = no clear call, values can overlap the other calls; inactive = above about -39%
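Screen run at 2 compound doses on HFFs infected with reporter HCMV, MOI 1 PFU/cell. Luciferase activity from cell lysates at 72 h post infection gave inhibition relative to buffer-only and Salinomycin wells.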
VACV Venus inh: inhibitors of vaccinia virus (Venus reporter); hit rate 0.46% among 330,000; Vaccinia virus Venus reporter expression, fluorescence; Potency, µM (titrated, usually from 36.5 µM), inactives show at the highest dose activity change, negative = inhibition, usual class: inhibitors; calls by dose curve; tested in A549 cells; note: potency is the fitted concentration of half-maximal effect; nearly all actives have a fitted effect of over 30% in size
HCV inh: HCV inhibition; Potency, µM (highest dose often 41.8 µM), for the others: at the highest dose activity change, negative = inhibition, actives largely listed as inhibitors; Huh7.5.1 HCVcc-Cre infection, luciferase reporter, 44 h; hit rate 3.4% among 340,000; note: potency is the fitted concentration of half-maximal effect
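A cell-based infection assay in which seeded cells (1,000 per well) receive test compound after 4 h, are inoculated with HCVcc-Cre at approximately 0.5 moi, and are incubated 44 h before luminescence detection.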
FMDV inh: foot and mouth disease virus antiviral activity | FMDV antiviral cell-based qHTS | Potency, µM (series often up to 57.9 µM), for the others: at the highest dose activity change, negative = inhibition, actives largely listed as inhibitors | hit rate 1.2% among 410,000 | AID 1159524; calls by dose curve; tested in HEK293T cells; note: read-out not given here; potency is the fitted concentration of half-maximal effect; nearly all actives have a fitted effect of over 45% in size
An asterisk follows results filed as active; i = inactive; ? = inconclusive; / = no result given; [ ] = another dose, or the depositor's remark. Unless noted, calls come from the whole dose curve; as a rule, active = well fitted curve in the direction sought with a large enough effect; inconclusive = small, poorly fitted or top-dose-only effect, or another doubt; inactive = no such curve, though single readings can be large; an effect the other way counts as inactive or inconclusive. % is set by controls: 0 for no effect and ±100 for the full control effect.

SMILES	VACV mCherry inh	FBPA Giardia inh	HCMV inh	VACV Venus inh	HCV inh	FMDV inh
COC1=CC(=O)C(C(=O)c2ccccc2)=CC1=O	i	1.12µM*	/	0.0%	/	40.1%
Cc1cccc(C)c1NC(=O)c1ccc(-c2ccc(Cl)cc2Cl)o1	-22.6%	-11.3%	-71.9*	-8.1%	?	-24.0%
CCCSc1ncc(Cl)c(C(=O)Nc2ccc(S(=O)(=O)N3CC(C)OC(C)C3)cc2)n1 (stereo not given)	/	-9.3%	-67.5*	/	10µM*	-5.6%
CC(C)Cn1c(N)c(C(=O)COC(=O)C2CCCCC2)c(=O)n(C)c1=O	/	2.3%	32.4	/	?	?
Fc1ccc(CN2CCN(c3ncnc4scc(-c5ccccc5)c34)CC2)cc1	/	9.5%	-73.7*	/	?	?
O=C(CNS(=O)(=O)c1ccccc1)N/N=C/c1ccccc1[N+](=O)[O-]	?	-1.2%	-64.5*	-12.5%	-1.6%	-10.8%
Cc1ccnc(NC(c2cc(C)ccc2O)c2ccc3cccnc3c2O)c1 (stereo not given)	-6.9%	/	110.3	-8.6%	/	0.0%
COc1ccc(C(=O)Nc2ccccc2-c2nnn(CC(=O)Nc3ccc4c(c3)OCCO4)n2)cc1	-1.8%	-5.1%	-62.9*	-12.6%	0.4%	0.0%
CC(=O)c1cccc(CN2CCCC(C(=O)c3ccc4c(c3)OCO4)C2)c1 (stereo not given)	-9.3%	-5.2%	?	-13.1%	-2.0%	-17.0%
O=C(O)/C=C/C(=O)c1ccc2c(c1)CCc1ccccc1-2	?	/	-60.7*	?	12.6µM*	?
CC(C)(C)C(C)(C)CN=CN1c2ccccc2-n2cccc2C1c1cccc(F)c1 (stereo not given)	/	/	-4.6	/	/	/
CCC1CN(CCNC(=O)c2cccc3nccnc23)Cc2cc(OC)ccc2O1 (stereo not given)	-8.4%	/	/	0.8%	/	-11.4%
COc1cccc(CSc2nc3n(n2)C(c2cccc(F)c2)C(C(=O)Nc2ccccc2C)=C(C)N3)c1 (stereo not given)	-0.7%	/	6.0	6.5%	/	-15.4%
CC(=O)c1cccc(NC(=O)c2ccc(CN3CCc4ccccc4C3)cc2)c1	/	-10.7%	-5.2	/	11.2µM*	?
CCc1ccc(C(=O)c2cn(CC(=O)Nc3cc(OC)ccc3OC)c3ccc(C)cc3c2=O)cc1	-16.1%	/	2.5	-10.9%	/	-23.2%
CCOc1ccc(-c2nc(N)ncc2Oc2cccc(OC)c2)c(O)c1	-8.7%[1.46 µM]	-11.1%	-10.7	?	12.6µM*	?
O=[N+]([O-])c1cc2c(cc1/C=N\NS(=O)(=O)c1ccccc1)OCO2	-16.1%	-20.9%	-84.1*	-9.2%	7.7%	/
Cc1ccccc1-c1noc(-c2ccc(NCC3CCCO3)c([N+](=O)[O-])c2)n1 (stereo not given)	-1.7%	/	25.1	-7.9%	/	20.5%
O=C(Nc1ccccc1)OC[C@@H]1C=CS(=O)(=O)N1Cc1ccc(Br)cc1	26.6%	/	-100.9*	-15.2%	/	-7.6%
N=c1c2c(n(Cc3ccc(F)cc3)c3c1CCC3)CCCC2	-11.3%	3.2%	-99.6*	-22.5%	-25.3%	?
COc1ccc2c(c1)CC/C=C(/c1ccccc1)CCO2	/	/	-7.7	/	/	/
O=C(CSc1nnc(-c2cccs2)o1)Oc1ccccc1Cl	-7.1%	/	44.9	-13.8%	/	-12.0%
O=C(/C=C/c1cccc(C(F)(F)F)c1)NNC(=O)c1ccncc1	?	/	-76.4*	-13.8%	?	-18.3%
Cc1cc(C)nc(NS(=O)(=O)c2ccc(NC(=O)c3ccc(S(=O)(=O)N4CC(C)OC(C)C4)cc3)cc2)n1 (stereo not given)	i	9.8%	-5.6	-12.6%	8.8%	23.2%
CCN1CCN(c2ccc(S(=O)(=O)N3CCCCC3)cc2NC(=O)/C=C/c2ccc(Cl)cc2)CC1	?	/	4.3	?	31.6µM*	-19.1%
SMILES	VACV mCherry inh	FBPA Giardia inh	HCMV inh	VACV Venus inh	HCV inh	FMDV inh
Cc1cc(NC(=O)c2ccc(Br)c(S(=O)(=O)N3CCCC3)c2)no1	-22.1%	-1.4%	-69.1*	-18.0%	?	?
OC(COc1ccc(Br)cc1)CN1CCN(c2ccccc2)CC1 (stereo not given)	/	6.5%	-34.1	/	-2.9%	-9.9%
CCOC(=O)C1=C(COC(=O)CCNS(=O)(=O)c2ccc(NC(C)=O)cc2)NC(=O)NC1C (stereo not given)	-27.9%	/	-9.6	-18.8%	8.1%	-3.4%
CCOC(=O)N1CCN(S(=O)(=O)c2ccc(C(=O)N(CCCN(C)C)c3nc4ccc(Cl)cc4s3)cc2)CC1	/	-8.6%	8.0	/	11.2µM*	-10.0%
Cc1ccc(NC(=S)NCc2ccccn2)cc1	/	-23.0%	-16.9	-3.0%	4.2%	46.4%
CCCC(=O)Nc1cc(C(=O)N(C)CC(OC)OC)ccc1S(=O)(=O)c1ccc(C)cc1	/	5.5%	34.4	/	?	-7.0%
COC(=O)N1CCC2(CC1)CN(C(=O)Nc1cccc(C#N)c1)C2	/	7.3%	/	/	/	-10.7%
O=C(N/N=C/c1ccccn1)c1cc(-c2ccc(Cl)s2)[nH]n1	12.6µM*	-0.1%	-37.8	-22.1%	2.1%	-2.5%
CCN1/C(=C/c2cccc[n+]2C)Sc2ccc(OC)cc21	-2.1%	2.6%	-93.6*	?	3.55µM*	?
CCCc1nn(C)c(C(=O)Nc2cccc(Cl)c2)c1Cl	-4.2%	-1.1%	-64.0*	-12.6%	?	-18.8%
Nc1cc2cccnc2cc1Cl	?	/	32.3	4.8%	0.1%	7.1%
C[C@]12CCCC3=CC(=O)C=C[C@@]31Oc1ccccc1C(=O)C2	/	/	6.1	/	/	/
CC(C)CN(CC(C)C)S(=O)(=O)c1ccc(C(=O)Nc2sc3c(c2C(N)=O)CCN(C(C)C)C3)cc1	?	/	-81.9*	?	/	0.0%
COc1cnc(-c2ccccn2)nc1Oc1ccccc1	-11.8%	-24.2%	-31.0	0.7%	-4.1%	-12.6%
CC(C)NC(=O)CSc1nc(Cc2cccs2)nc2ccccc12	-13.0%	/	-81.3*	-6.2%	-25.8%	/
COc1cc(CCNC(=O)c2ccccc2NC(=O)C2=C(C)OCCS2)cc(OC)c1OC	/	/	-19.8	/	-17.1%	?
CCCCNC(=O)C(NC(=O)c1ccc(C(F)(F)F)cc1)C(=O)c1ccccc1 (stereo not given)	-9.0%	/	16.8	-3.0%	/	-8.1%
CCOC(=O)C(Cc1ccccc1)(Nc1ccccc1OC)C(O)c1ccccc1Br (stereo not given)	/	/	-4.9	/	/	/
